Some test systems named below: DU-145 prostate; MALME-3M melanoma; MDA-MB-231 breast; RXF 393 renal; SF-268 CNS; SF-295 CNS; SF-539 CNS; UACC-257 melanoma; M14 melanoma; HCT-15 colon; HT29 colon; SNB-75 CNS; SNB-19 CNS; U251 CNS; PC-3 prostate; SK-MEL-5 melanoma; UACC-62 melanoma; LOX IMVI melanoma; SK-MEL-28 melanoma.
Common to all, as to assay: NCI-60 one-dose screen, 48 h (100 = growth as untreated, 0 = no growth, -100 = all killed)
In a further experiment the test system is K-562 leukemia. Particulars: 10 µM unless noted.

The structures appear in SMILES notation. This is part of a sample that, as a whole, favours compounds with a hit. Of some 83,000 tested, about 20% had one in any assay.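 Results are percent growth after 48 hours of single-concentration exposure. 100 means growth as in untreated cells, lower positive values show inhibition; negative values down to -100 show cell death.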 A number with no mark means an inactive call. Active and inactive are the calls of the source. How the source made its calls: active means growth percent below 10; inactive means the rest.

Consider `CC/C(=C(\c1ccc(O)cc1)c1ccc(OCCNC)cc1)c1ccccc1`, for which the growth with DU-145 prostate (1 µM) is 103%; in the experiment on DU-145 prostate (10 µM), 83.6%; with MALME-3M melanoma (1 µM), 88.6%; in the experiment with MALME-3M melanoma (10 µM), 91%; with MDA-MB-231 breast (1 µM), 96.3%; in the experiment on MDA-MB-231 breast (10 µM) it was 82.5%. In addition, the growth with RXF 393 renal (1 µM) is 103%; in the experiment on RXF 393 renal (10 µM) it was 82.4%; with SF-268 CNS (1 µM) it was 104%; with SF-268 CNS (10 µM) it was 79.8%; in the experiment with SF-295 CNS (1 µM), 99.6%; in the experiment with SF-295 CNS (10 µM), 96.4%. For the same molecule, the growth in the experiment with SF-539 CNS (1 µM) is 93.6%; in the experiment with SF-539 CNS (10 µM), 85.2%; in the experiment with UACC-257 melanoma (1 µM), 95.3%; in the experiment with UACC-257 melanoma (10 µM), 97.2%; in the experiment with M14 melanoma (1 µM), 107%; with M14 melanoma (10 µM), -18.8% (active). The growth in the experiment on HCT-15 colon (1 µM) was 107%; in the experiment on HCT-15 colon (10 µM), 69.8%; in the experiment on HT29 colon (1 µM) it was 98.7%; in the experiment with HT29 colon (10 µM) it was 55.6%; in the experiment on SNB-75 CNS (1 µM), 110%; in the experiment on SNB-75 CNS (10 µM), 62.7%. The growth in the experiment on SNB-19 CNS (1 µM) was 94.6%; in the experiment with SNB-19 CNS (10 µM), 98.6%; in the experiment on U251 CNS (1 µM) it was 98.6%; in the experiment on U251 CNS (10 µM), 57.4%; in the experiment on PC-3 prostate (1 µM) it was 101%; in the experiment on PC-3 prostate (10 µM), 83%. Further, the growth in the experiment with SK-MEL-5 melanoma (1 µM) is 97.1%; with SK-MEL-5 melanoma (10 µM), 89.2%; with UACC-62 melanoma (1 µM), 91.6%; in the experiment on UACC-62 melanoma (10 µM) it was 101%; in the experiment on LOX IMVI melanoma (1 µM), 86.9%; with LOX IMVI melanoma (10 µM), 83.1%. Moreover, the growth with SK-MEL-28 melanoma (1 µM) was 98.5%; in the experiment on SK-MEL-28 melanoma (10 µM) it was 93.3%.

`CN(C)c1nc(NCCNS(=O)(=O)c2ccc(C(=O)/C=C/c3ccc(Cl)cc3)cc2)nc(N2CCOCC2)n1`: the growth was 6.95% (active) in the experiment on DU-145 prostate (10 µM unless noted); -6.36% (active) in the experiment with K-562 leukemia; 89.2% in the experiment with MALME-3M melanoma (10 µM unless noted); 15.7% in the experiment with MDA-MB-231 breast (10 µM unless noted); -59.3% (active) with RXF 393 renal (10 µM unless noted); 57.8% in the experiment on SF-268 CNS (10 µM unless noted). In addition, the growth is 55.5% with SF-295 CNS (10 µM unless noted); -67.5% (active) in the experiment on SF-539 CNS (10 µM unless noted); 71.5% with UACC-257 melanoma (10 µM unless noted); -20.2% (active) in the experiment on M14 melanoma (10 µM unless noted); -53% (active) in the experiment on HCT-15 colon (10 µM unless noted); -80.6% (active) in the experiment on HT29 colon (10 µM unless noted). Further, the growth was 45.4% with SNB-75 CNS (10 µM unless noted); 60% in the experiment on SNB-19 CNS (10 µM unless noted); -92% (active) with U251 CNS (10 µM unless noted); 21.1% in the experiment on PC-3 prostate (10 µM unless noted); 46.2% in the experiment with SK-MEL-5 melanoma (10 µM unless noted); 52.5% in the experiment on UACC-62 melanoma (10 µM unless noted). Moreover, the growth was -94.3% (active) in the experiment on LOX IMVI melanoma (10 µM unless noted) and 76.6% with SK-MEL-28 melanoma (10 µM unless noted).

Turning to `COc1ccc2c(c1)c(-c1cc(N)n3nc(-c4c[nH]c5ccccc45)cc3n1)cn2C`, the growth in the experiment with DU-145 prostate (10 µM unless noted) is -46.6% (active); with K-562 leukemia, 1.75% (active); in the experiment on MALME-3M melanoma (10 µM unless noted) it was -89.9% (active); with MDA-MB-231 breast (10 µM unless noted), -75.7% (active); in the experiment on RXF 393 renal (10 µM unless noted), -79% (active); with SF-268 CNS (10 µM unless noted), -41.1% (active). For the same molecule, the growth in the experiment with SF-295 CNS (10 µM unless noted) was -76.9% (active); with SF-539 CNS (10 µM unless noted), -97.1% (active); in the experiment on UACC-257 melanoma (10 µM unless noted), -89.6% (active); in the experiment with M14 melanoma (10 µM unless noted), -71.2% (active); with HCT-15 colon (10 µM unless noted), -69.8% (active); in the experiment on HT29 colon (10 µM unless noted), -71.7% (active). In addition, the growth with SNB-75 CNS (10 µM unless noted) is -24.8% (active); in the experiment on SNB-19 CNS (10 µM unless noted) it was -57.1% (active); with U251 CNS (10 µM unless noted), -87.8% (active); with PC-3 prostate (10 µM unless noted), 1.08% (active); with SK-MEL-5 melanoma (10 µM unless noted), -94.8% (active); in the experiment on UACC-62 melanoma (10 µM unless noted), -92% (active). Moreover, the growth in the experiment on LOX IMVI melanoma (10 µM unless noted) was -86.1% (active); in the experiment on SK-MEL-28 melanoma (10 µM unless noted) it was -94.6% (active).

With `Cc1[nH]nc2ccc3nc(-c4cn[nH]c4C(F)(F)F)c4c(c3c12)CCCC4`, the growth in the experiment with DU-145 prostate (10 µM unless noted) is 5.72% (active); in the experiment on K-562 leukemia it was 14.9%; with MALME-3M melanoma (10 µM unless noted), -24% (active); in the experiment with MDA-MB-231 breast (10 µM unless noted), -14.8% (active); with RXF 393 renal (10 µM unless noted) it was -79.6% (active); in the experiment with SF-268 CNS (10 µM unless noted), 18%. For the same molecule, the growth in the experiment on SF-295 CNS (10 µM unless noted) was -12.9% (active); in the experiment with SF-539 CNS (10 µM unless noted), -67.2% (active); in the experiment on UACC-257 melanoma (10 µM unless noted), 17.8%; with M14 melanoma (10 µM unless noted) it was 3.29% (active); in the experiment on HCT-15 colon (10 µM unless noted), -4.58% (active); with HT29 colon (10 µM unless noted) it was 5.08% (active). Besides, the growth in the experiment with SNB-75 CNS (10 µM unless noted) is -9.8% (active); in the experiment on SNB-19 CNS (10 µM unless noted) it was 3.47% (active); in the experiment on U251 CNS (10 µM unless noted), 7.24% (active); in the experiment with PC-3 prostate (10 µM unless noted), 4.97% (active); in the experiment on SK-MEL-5 melanoma (10 µM unless noted), -51.2% (active); with UACC-62 melanoma (10 µM unless noted), -57.3% (active). Also, the growth in the experiment with LOX IMVI melanoma (10 µM unless noted) was -39.9% (active); in the experiment with SK-MEL-28 melanoma (10 µM unless noted), -20.1% (active).

Regarding `COc1ccc2[nH]cc(-c3cc4nc(-c5cn(C)c6ncc(Br)cc56)cc(N)n4n3)c2c1`, the growth is -70.7% (active) in the experiment with DU-145 prostate (10 µM unless noted); -27.4% (active) in the experiment on K-562 leukemia; -87% (active) in the experiment with MALME-3M melanoma (10 µM unless noted); -83.8% (active) with MDA-MB-231 breast (10 µM unless noted); -77.2% (active) in the experiment with RXF 393 renal (10 µM unless noted); -44% (active) with SF-268 CNS (10 µM unless noted). Further, the growth is -77.4% (active) in the experiment on SF-295 CNS (10 µM unless noted); -95.4% (active) with SF-539 CNS (10 µM unless noted); -82.3% (active) in the experiment on UACC-257 melanoma (10 µM unless noted); -85.2% (active) in the experiment on M14 melanoma (10 µM unless noted); -70.5% (active) in the experiment on HCT-15 colon (10 µM unless noted); -76.1% (active) in the experiment with HT29 colon (10 µM unless noted). Moreover, the growth was -56.9% (active) in the experiment with SNB-75 CNS (10 µM unless noted); -29.4% (active) in the experiment with SNB-19 CNS (10 µM unless noted); -76.1% (active) with U251 CNS (10 µM unless noted); -39.5% (active) in the experiment on PC-3 prostate (10 µM unless noted); -88.3% (active) in the experiment with SK-MEL-5 melanoma (10 µM unless noted); -82.5% (active) with UACC-62 melanoma (10 µM unless noted). Moreover, the growth is -97.9% (active) with LOX IMVI melanoma (10 µM unless noted) and -92.4% (active) with SK-MEL-28 melanoma (10 µM unless noted).

As for `O=C1CC(c2ccc(I)cc2)OC2C=Cc3ccccc3C12` (stereo not drawn), the growth in the experiment on DU-145 prostate (10 µM unless noted) is 106%; in the experiment on K-562 leukemia, 102%; with MALME-3M melanoma (10 µM unless noted) it was 94.3%; in the experiment with MDA-MB-231 breast (10 µM unless noted), 97.6%; in the experiment on RXF 393 renal (10 µM unless noted), 107%; in the experiment with SF-268 CNS (10 µM unless noted), 114%. The growth is 99.9% in the experiment with SF-295 CNS (10 µM unless noted); 106% in the experiment on SF-539 CNS (10 µM unless noted); 113% with UACC-257 melanoma (10 µM unless noted); 108% in the experiment on M14 melanoma (10 µM unless noted); 94.9% in the experiment with HCT-15 colon (10 µM unless noted); 90.7% in the experiment on HT29 colon (10 µM unless noted). Also, the growth with SNB-75 CNS (10 µM unless noted) was 111%; in the experiment on SNB-19 CNS (10 µM unless noted), 101%; in the experiment on U251 CNS (10 µM unless noted), 99.5%; in the experiment with PC-3 prostate (10 µM unless noted), 101%; in the experiment with SK-MEL-5 melanoma (10 µM unless noted), 104%; in the experiment with UACC-62 melanoma (10 µM unless noted) it was 78.9%. Moreover, the growth is 99.6% in the experiment on LOX IMVI melanoma (10 µM unless noted) and 116% in the experiment on SK-MEL-28 melanoma (10 µM unless noted).
